Measurements reported in PubChem BioAssay AID651599 (National Center for Advancing Translational Sciences (NCATS), 2012).
Results filed as inconclusive are left out. Entries that show only a call come without a potency. Calls of active or inactive are those of the source. The call rests on the fitted dose curve; in most records, active means well fitted inhibition curve with a large enough effect; inconclusive means small, poorly fitted or top-dose-only effect; inactive means no such curve, though single readings can be large or run the other way.

Target: Tumor susceptibility gene 101 protein (Homo sapiens) (UniProt Q99816)
Experiment: qHTS Assay for Iinhibitors of HIV-1 Budding by Blocking the Interaction of PTAP/TSG101: Hit Validation in TR assay
Outline: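 Fluorescence polarization: Tsg101 binding domain (10 uM final) with Texas Red-labelled PTAP peptide (50 nM final) in HEPES pH 7.5, 0.15 M NaCl, Tween 20, EDTA, TCEP; 20 min binding at room temperature after compound addition.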
Potency means the concentration at half of the fitted maximal effect.

Sequence of Tumor susceptibility gene 101 protein (Homo sapiens) (Q99816 whole entry, looked up): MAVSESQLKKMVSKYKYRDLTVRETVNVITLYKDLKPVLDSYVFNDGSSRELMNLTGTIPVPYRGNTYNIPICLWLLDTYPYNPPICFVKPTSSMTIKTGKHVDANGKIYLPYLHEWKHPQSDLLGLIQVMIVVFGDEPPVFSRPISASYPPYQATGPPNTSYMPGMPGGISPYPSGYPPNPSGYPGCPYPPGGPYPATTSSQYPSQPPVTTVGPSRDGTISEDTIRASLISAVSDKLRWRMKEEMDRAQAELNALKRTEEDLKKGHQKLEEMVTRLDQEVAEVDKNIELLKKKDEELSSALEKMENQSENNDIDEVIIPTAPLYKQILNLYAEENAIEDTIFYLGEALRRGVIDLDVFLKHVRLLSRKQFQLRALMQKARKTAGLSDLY

Structure (SMILES)	Potency
N#CC(C(=O)NC1CC1)c1nc2ccccc2nc1N1CCCC1 (configuration not stated)	inactive
CCN(CC)C(=O)[C@H]1CC(CC(=O)NCc2cccc(C(F)(F)F)c2)C(=O)N2CCc3c([nH]c4ccc(OC)cc34)[C@]12C (some centres not stated)	inactive
CCCCCCn1c(=O)[nH]c2nc3cc(N)c(C)cc3nc2c1=O	inactive
CCCNc1c(F)c(F)c2c(C)c3ccccc3nc2c1F	inactive
Cc1ccccc1-c1ccc(/C=C2/SC(N3CCOCC3)=NC2=O)o1	inactive
Nc1ccc2nc3c(=O)[nH]c(=S)[nH]c3nc2c1	inactive
CCOC(=O)N1CCN(c2nc3ccccc3nc2C(C#N)S(=O)(=O)c2ccc(C)cc2)CC1 (configuration not stated)	inactive
CC(C)CCN1C(=O)c2cccc3c(N)ccc(c23)C1=O	inactive
Cc1ccc2c(c1)c1nc3ccccc3nc1n2C	inactive
Cc1c(C(=O)N(C)c2cccc(C(F)(F)F)c2)sc2nc3n(c(=O)c12)CCCCC3	inactive
CCCN1CCCc2cc(CN)ccc21	inactive
Nc1ccc2c(c1)C/C(=C/c1ccco1)C2=O	inactive
COc1ccc(CNS(=O)(=O)c2cc3c(cc2Cl)N(C(C)=O)CCO3)cc1	inactive
Nc1ccc(-c2c3ccc(=O)cc-3oc3cc(O)ccc23)cc1C(=O)O	36.6 µM (active)
O=S(=O)(Nc1nc2n(n1)C(c1ccccc1)C=C(c1ccc(Cl)cc1)N2)c1ccccc1 (configuration not stated)	inactive
O=C(OCCN1C(=O)c2cccc3c(N4CCOCC4)ccc(c23)C1=O)c1cccc(Cl)c1	inactive
Cc1ccc(C2C=C(c3ccccc3)Nc3nc(NS(C)(=O)=O)nn32)cc1 (configuration not stated)	inactive
